Assay outcomes from PubChem.
TDP1 block – TDP1 (human) enzyme inhibition. Q9NUW8. recombinant TDP1, AlphaScreen DNA substrate cleavage. Potency, µM (doses to about 130 µM), for inactives: top-dose activity change, negative = inhibition, hits mostly inhibitors. hit rate 0.28% among 350,000. AID 485290; note: % is set by controls: 0 for no effect and ±100 for the full control effect; nearly all actives have a fitted effect of over 40% in size
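Signal: AlphaScreen proximity between streptavidin donor and anti-FITC acceptor beads on intact substrate. Reaction: Tdp1 1 nM, substrate 15 nM final, 5 min RT after 15 min compound preincubation.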
FEN1 inh – human FEN1 inhibition; Potency, µM (doses to about 114 µM), without a hit: at the top dose activity change, negative = inhibition, hits mostly inhibitors; P39748; hit rate 0.35% among 390,000; Recombinant FEN1 flap cleavage, fluorescence, 15 min; AID 588795; note: % is set by controls: 0 for no effect and ±100 for the full control effect; nearly all actives have a fitted effect of over 65% in size
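Recombinant FEN1 (10 nM) was preincubated with pin-transferred compounds for 15 min at room temperature, then flap DNA substrate (50 nM final) was added. Plates were read at 0 and 15 min, and normalized concentration–response data were fitted to a four-parameter Hill equation.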
Pol beta inh – inhibitors of human DNA polymerase beta; P06746; Pol beta primer extension/strand displacement, fluorescence kinetic; Potency, µM (titrated, usually from 114 µM), for the others: at the top dose activity change, negative = inhibition, hits mostly inhibitors; hit rate 1.3% among 340,000; note: % is set by controls: 0 for no effect and ±100 for the full control effect
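Pol beta (10 nM) and compounds were preincubated 15 min at room temperature, then 50 nM substrate (final) started primer extension/strand displacement. Reads were taken at 0 and 10 min; concentration-response data were fitted to a four-parameter Hill equation.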
Pol iota inh – blocks human DNA polymerase iota activity. hit rate 1% among 390,000. AID 588590. Potency, µM (highest dose often 115 µM), for the others: at the highest dose activity, negative = inhibition, most hits filed as inhibitors. Pol iota fluorescent replication assay, 10 min
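Pol iota at 10 nM preincubated 15 min with compounds at room temperature; reaction started with fluorescent substrate, 50 nM final. Fluorescence read kinetically at 0 and 10 min; buffer-only wells as negative control.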
Pol kappa inh – DNA polymerase kappa (human) inhibition; Q9UBT6; AID 588579; hit rate 0.53% among 400,000; Potency, µM (titrated, usually from 107 µM), inactives show top-dose activity, negative = inhibition, most hits filed as inhibitors; purified Pol kappa, fluorescent DNA synthesis assay, 10 min; note: % is set by controls: 0 for no effect and ±100 for the full control effect
Target sequence (Q9UBT6 whole entry, looked up): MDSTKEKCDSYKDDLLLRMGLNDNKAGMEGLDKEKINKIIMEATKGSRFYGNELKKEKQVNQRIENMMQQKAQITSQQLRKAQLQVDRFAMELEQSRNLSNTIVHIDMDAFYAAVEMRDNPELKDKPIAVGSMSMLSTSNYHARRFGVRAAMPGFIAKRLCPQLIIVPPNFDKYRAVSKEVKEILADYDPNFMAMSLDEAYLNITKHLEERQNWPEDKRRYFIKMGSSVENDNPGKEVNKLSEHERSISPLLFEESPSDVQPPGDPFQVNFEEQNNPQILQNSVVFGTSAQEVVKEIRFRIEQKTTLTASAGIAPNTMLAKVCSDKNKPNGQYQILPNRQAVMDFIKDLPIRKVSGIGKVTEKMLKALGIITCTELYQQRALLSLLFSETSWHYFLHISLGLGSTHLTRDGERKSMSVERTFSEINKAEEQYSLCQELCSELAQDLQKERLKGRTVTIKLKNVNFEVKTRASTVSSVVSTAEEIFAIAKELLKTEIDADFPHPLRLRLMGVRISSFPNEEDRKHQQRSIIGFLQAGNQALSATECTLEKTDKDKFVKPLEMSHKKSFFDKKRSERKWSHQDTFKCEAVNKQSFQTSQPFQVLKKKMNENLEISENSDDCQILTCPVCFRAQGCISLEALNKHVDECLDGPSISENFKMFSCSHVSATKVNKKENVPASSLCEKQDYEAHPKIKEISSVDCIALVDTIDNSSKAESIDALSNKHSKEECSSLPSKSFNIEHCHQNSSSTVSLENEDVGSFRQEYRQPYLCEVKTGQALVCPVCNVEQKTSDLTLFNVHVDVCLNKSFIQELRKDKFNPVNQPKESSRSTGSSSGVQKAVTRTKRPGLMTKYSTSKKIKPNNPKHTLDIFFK
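50 nM final substrate added after 15 min RT preincubation of 10 nM Pol kappa with compound; fluorescence read at 0 and 10 min.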
Pol eta inh – blocks human DNA polymerase eta activity; Potency, µM (doses to about 114 µM), for the others: at the top dose activity change, negative = inhibition, actives largely listed as inhibitors; hit rate 1.2% among 390,000; Q9Y253; recombinant Pol eta, fluorescent DNA replication assay; note: % is set by controls: 0 for no effect and ±100 for the full control effect
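Pol eta at 10 nM preincubated with compounds 15 min at room temperature; reaction started with fluorescent substrate (50 nM final) and read kinetically at 0 and 10 min.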
An asterisk follows results filed as active; ? = inconclusive; / = not tested or not shown; [ ] = another dose, or the depositor's remark. An excerpt weighted towards active compounds, which were near 2.4% of everything screened. Calls come from the whole dose curve; as a rule, active = well fitted curve in the direction sought with a large enough effect; inconclusive = small, poorly fitted or top-dose-only effect, or another doubt; inactive = no such curve, though single readings can be large; an effect the other way counts as inactive or inconclusive. Potency is the fitted concentration of half-maximal effect.

SMILES | TDP1 block | FEN1 inh | Pol beta inh | Pol iota inh | Pol kappa inh | Pol eta inh
CN1CCN(c2ncc3nc(CCc4ccccc4)c(=O)n(C)c3n2)CC1 | / | / | / | / | 0.0%[60.1 µM] | /
COc1cccc(C2CC(c3ccccc3)=NN2S(=O)(=O)c2ccc(C)cc2)c1OC (stereo not given) | 4.6% | -9.6% | 50.1µM* | -12.6% | -31.7% | ?
COc1ccccc1NC(=O)c1csc(-n2nc(C)cc2C(F)(F)F)n1 | 1.0% | -5.4% | 8.4% | 16.1% | 3.0% | -5.3%
CCOC(=O)c1ccc(C#Cc2ccc3c(c2)C(C)(C)CCS3)nc1 | / | / | / | / | 1.5%[19.4 µM] | /
COc1cccc(C2c3c(ncn(-c4cccc(Cl)c4)c3=N)Oc3ccc4ccccc4c32)c1 (stereo not given) | 6.9% | / | / | / | / | /
Cc1cc2oc(C(=O)Nc3ccc(S(=O)(=O)Nc4onc(C)c4C)cc3)cc(=O)c2cc1C | 6.1% | ? | -3.5% | ? | 0.0% | 79.4µM*
Cc1ccccc1CSCC(=O)NNC(=S)NCC1CCCO1 (stereo not given) | 0.2% | -13.8% | ? | 89.1µM* | -32.9% | -10.9%
Cc1ccc(S(=O)(=O)Cc2ccc(C(=O)NCc3ccc4c(c3)OCO4)o2)cc1 | -4.6% | -17.6% | 5.62µM* | ? | ? | -16.0%
NC(=O)[C@@H]1CCNc2c(I)cc([N+](=O)[O-])cc2C(=O)N[C@@H](CCC(=O)O)C(=O)N[C@@H](CO)C(=O)N1 | -3.9% | -2.2% | -7.0% | ? | ? | 22.4µM*
COc1cc(/C=C2\C=CC(=O)O2)cc(OC)c1 | / | -1.3% | -14.8% | 51.1% | 0.2% | -12.7%
Cc1noc(NS(=O)(=O)c2ccc(NC(=O)C(Cl)(Cl)Cl)cc2)c1C | 6.2% | 5.9% | 5.0% | 10.6% | -7.7% | -11.1%
COC(=O)C1=C(C)NC(C)=C(C(=O)OCCCN2CCC(c3ccccc3)(c3ccccc3)CC2)C1c1cccc([N+](=O)[O-])c1 (stereo not given) | 20.7% | / | / | / | 4.3%[19.4 µM] | /
O=C(Nc1ccccc1N1CCOCC1)c1cc(-c2ccco2)nc2ccccc12 | -2.0% | -10.7% | 14.1µM* | ? | -41.1% | ?
N#Cc1ncc(Cc2ccccc2)nc1C#N | / | 7.6% | 6.5% | 32.8% | -12.6% | 39.8µM*
COc1ccc(CN2CC[C@H]3C=CC[C@@H](C(=O)Nc4ccc(Cl)cc4Cl)[C@H]3C2=O)cc1OC | / | 2.9% | / | 6.3% | -17.5% | /
O=c1cc(NCc2ccco2)[nH]c(=O)n1-c1ccc(Br)cc1 | 6.2% | 1.6% | -27.3% | 50.1µM* | ? | ?
O=C(Nc1ccc(C2=NCCN2)cc1)c1ccc(C(=O)Nc2ccc(C3=NCCN3)cc2)c(Cl)c1 | 11.4% | 50.1µM* | 0.891µM* | ? | ? | -15.5%
C=CCn1c(=O)[nH]c2cc(C(=O)N3CCN(c4cccc(Cl)c4)CC3)ccc2c1=O | 4.9% | -9.1% | -68.3% | 89.1µM* | -25.5% | ?
Nc1cccc2c1C(=O)N(C(=O)/C=C/c1cccc(Br)c1)C2=O | 5.9% | -8.8% | 9.4% | 11.2µM* | -8.1% | ?
CCOCCCNC(=O)Cc1c(C(=O)O)[nH]c2ccc(Cl)cc12 | 5.2% | -6.6% | -0.5% | -12.3% | -22.0% | -4.1%
CCn1nnnc1Sc1nc(C)nc2scc(-c3ccccc3)c12 | / | -1.9% | / | -19.8% | 6.7% | /
O=c1cc(-c2ccccc2)oc2c(O)c(O)ccc12 | -1.1%[56.1 µM] | / | / | / | 8.91µM* | /
Cc1nnc2ccc(-c3cccc(NC(=O)Cc4cccs4)c3)nn12 | -2.3% | -3.7% | 12.6µM* | 35.5µM* | ? | ?
Cc1cnc(CNc2ncnc3ccc(-c4c(C)noc4C)cc23)cn1 | / | / | / | / | 8.8%[60.1 µM] | /
CC(C)(C)c1ccc(C(=O)Nc2nc3nc(-c4ccccc4)cc(=O)n3[nH]2)cc1 | -7.0% | 1.6% | 44.7µM* | ? | -15.8% | -21.0%
O=C(Nc1ccc2c(c1)C(=O)NC2=O)c1cccc(C(F)(F)F)c1 | / | -2.3% | 79.4µM* | ? | -22.7% | -8.4%
Cc1ccc(S(=O)(=O)/N=C2/C=C(Sc3ncn[nH]3)C(=O)c3ccccc32)cc1 | 10.5% | 50.1µM* | ? | 1.12µM* | -35.0% | 3.55µM*
